According to the supplement of paper PMC6522484:
± gives the standard deviation of the averaged measurements.

Tests used:
[1] = system: DLD1; experiment: cell viability (CellTiter-Glo) relative to plate median (fraction of plate median); higher = more viable cells; details: 5 µM; treatment time 24 h; reporter: 7TFP
How it was run: (§1)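 Stable lentiviral TCF/Wnt firefly luciferase reporters (7TFP or TCF4/Wnt) were present in the colorectal cancer cell lines used. These cells received library compounds at a final 5 µM for 24 h, and parallel plates were read for firefly luciferase or CellTiterGlo luminescence. Each well was normalised to the plate median, and the value reported is the mean of two independent replicates.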

[2] = system: HCT116; experiment: as above; details: 5 µM; treatment time 24 h; reporter: TCF4/Wnt
How it was run: as §1

[3] = system: SW480; experiment: as above; details: 5 µM; treatment time 24 h; reporter: 7TFP
How it was run: as §1

[4] = system: DLD1; experiment: TCF/Wnt firefly luciferase reporter signal relative to plate median (fraction of plate median); higher = higher Wnt reporter signal; details: 5 µM; treatment time 24 h; reporter: 7TFP
How it was run: as §1

[5] = system: SW480; experiment: as above; details: 5 µM; treatment time 24 h; reporter: 7TFP
How it was run: as §1

Compound | cell viability [1] | cell viability [2] | cell viability [3] | TCF/Wnt firefly luciferase reporter signal [4] | TCF/Wnt firefly luciferase reporter signal [5]
CCC[C@@H]1C[C@@H](C(=O)N[C@@H]([C@H]2O[C@H](SC)[C@H](O)[C@@H](O)[C@H]2O)[C@H](C)Cl)N(C)C1 | 0.966 ± 0.15 | 1 ± 0.042 | 1.07 ± 0.057 | 0.907 ± 0.028 | 1.04 ± 0.028
C[C@H](CCC(=O)O)[C@H]1CC[C@H]2[C@@H]3[C@H](O)C[C@@H]4C[C@H](O)CC[C@]4(C)[C@H]3CC[C@]12C | 1 ± 0.021 | 1.01 ± 0.22 | 1.025 ± 0.0071 | 0.949 ± 0.038 | 1.1 ± 0.028
CC(C)(Oc1ccc(C2CC2(Cl)Cl)cc1)C(=O)O (stereo not given) | 1.06 ± 0.05 | 0.968 ± 0.074 | 1.06 ± 0.014 | 0.943 ± 0.18 | 0.963 ± 0.17
Nc1nc2c(ncn2[C@@H]2O[C@H](CO)[C@@H](O)[C@H]2O)c(=O)[nH]1 [Guanosin] | 0.915 ± 0.033 | 0.934 ± 0.044 | 0.903 ± 0.023 | 0.927 ± 0.019 | 0.88 ± 0.014
O=C(/C=C/c1ccc(O)c(O)c1)O[C@H](Cc1ccc(O)c(O)c1)C(=O)O | 1.04 ± 0.014 | 0.947 ± 0.09 | 0.998 ± 0.031 | 0.854 ± 0.015 | 0.934 ± 0.054
N=C1C=CC(=C(c2ccc(N)cc2)c2ccc(N)cc2)C=C1 | 0.908 ± 0.046 | 0.873 ± 0.0028 | 0.829 ± 0.053 | 0.923 ± 0.057 | 0.819 ± 0.14
COc1ccc(-c2coc3c(O)c(OC)ccc3c2=O)cc1 | 0.969 ± 0.073 | 0.984 ± 0.08 | 0.99 ± 0.014 | 1 ± 0.12 | 1.01 ± 0.095
CCCC(C(=O)OCCN(CC)CC)(c1ccccc1)c1ccccc1 | 1.03 ± 0.098 | 0.972 ± 0.04 | 1.03 ± 0.028 | 1.22 ± 0.22 | 1.06
O=C(Nc1ccc(C(=O)O)c(O)c1)c1ccccc1 | 1.065 ± 0.0071 | 0.924 ± 0.011 | 1.01 ± 0.032 | 0.83 ± 0.016 | 1.07 ± 0.05
CC(=O)Nc1ccccc1 | 0.977 ± 0.02 | 0.97 ± 0.043 | 0.966 ± 0.0042 | 1.05 ± 0.11 | 0.975 ± 0.028
CC(=O)O[C@@H]1C[C@H]2C(C)(C)C(=O)CC[C@]2(C)[C@H]2CC[C@@]3(C)[C@H](c4ccoc4)OC(=O)[C@H]4O[C@]43[C@@]21C | 0.999 ± 0.086 | 0.986 ± 0.011 | 1.01 ± 0.026 | 0.949 ± 0.087 | 0.899 ± 0.021
COc1ccc2c(c1)O[C@@H]1COc3cc(OC)c(OC)cc3[C@@H]1C2=O | 1.02 ± 0.067 | 0.841 ± 0.074 | 0.908 ± 0.037 | 0.979 ± 0.087 | 0.777 ± 0.046
CCCC(=O)NCCc1ccccc1 [N-(2-Phenyl)ethylbutyramide] | 1.07 ± 0.11 | 1.08 ± 0.15 | 1.06 ± 0.071 | 1.07 ± 0.14 | 0.9865 ± 0.00071
C[C@](N)(Cc1ccc(O)c(O)c1)C(=O)O | 0.981 ± 0.098 | 0.996 ± 0.062 | 1.03 ± 0.028 | 1.04 ± 0.087 | 1.03 ± 0.12
Oc1ncnc2[nH]ncc12 | 0.939 ± 0.063 | 1.05 ± 0.12 | 1.07 ± 0.057 | 1.03 | 0.961 ± 0.11
